Out of some 310,000 compounds screened, about 14,000 (4.5%) showed an effect of 50% or more. Effects have a minus sign here. Only a selection was taken, and strong results are over-represented in it overall.
These compounds were tested against human ether-à-go-go-related gene (hERG) potassium channel (human, UniProt Q12809) (assay: primary screen, population patch clamp on CHO cells stably expressing hERG; higher = less effect of the substance).
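Also: peak tail current of the secondary pulse compared with the same well before compound.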

Sequence of human ether-à-go-go-related gene (hERG) potassium channel (Q12809 whole entry, looked up): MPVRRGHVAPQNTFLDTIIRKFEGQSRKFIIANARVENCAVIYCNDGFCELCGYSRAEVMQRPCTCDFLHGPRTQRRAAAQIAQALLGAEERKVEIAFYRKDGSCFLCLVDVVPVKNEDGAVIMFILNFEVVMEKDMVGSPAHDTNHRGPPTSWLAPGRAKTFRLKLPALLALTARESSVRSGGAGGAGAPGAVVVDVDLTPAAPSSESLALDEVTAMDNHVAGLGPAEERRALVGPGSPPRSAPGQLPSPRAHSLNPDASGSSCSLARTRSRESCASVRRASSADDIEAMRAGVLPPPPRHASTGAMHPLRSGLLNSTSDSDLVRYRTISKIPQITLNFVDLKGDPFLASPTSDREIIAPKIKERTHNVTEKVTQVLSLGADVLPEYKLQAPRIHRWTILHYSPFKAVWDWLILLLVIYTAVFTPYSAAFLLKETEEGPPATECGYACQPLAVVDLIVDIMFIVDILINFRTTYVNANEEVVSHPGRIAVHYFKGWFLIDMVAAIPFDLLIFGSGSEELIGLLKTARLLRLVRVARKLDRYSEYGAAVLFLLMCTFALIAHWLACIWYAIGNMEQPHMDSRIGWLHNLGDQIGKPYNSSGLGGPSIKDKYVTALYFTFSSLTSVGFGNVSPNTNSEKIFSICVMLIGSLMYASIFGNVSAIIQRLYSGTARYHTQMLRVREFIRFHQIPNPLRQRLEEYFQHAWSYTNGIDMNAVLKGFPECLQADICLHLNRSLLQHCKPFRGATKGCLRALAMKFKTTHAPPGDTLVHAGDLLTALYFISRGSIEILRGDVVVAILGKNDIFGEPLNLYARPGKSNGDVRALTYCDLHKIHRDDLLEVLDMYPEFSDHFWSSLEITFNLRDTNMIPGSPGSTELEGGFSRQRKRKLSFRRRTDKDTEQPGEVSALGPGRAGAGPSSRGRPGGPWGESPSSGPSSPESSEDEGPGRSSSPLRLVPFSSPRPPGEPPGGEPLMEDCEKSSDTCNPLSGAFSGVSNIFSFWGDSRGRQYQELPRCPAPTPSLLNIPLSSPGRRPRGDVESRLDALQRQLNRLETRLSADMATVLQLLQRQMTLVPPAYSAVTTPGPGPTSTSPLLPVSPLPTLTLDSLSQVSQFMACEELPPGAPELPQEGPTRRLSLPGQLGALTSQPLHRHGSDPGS

Row | Structure (SMILES) | hERG current change (%, negative = inhibition) at 10uM [%]
1 | CN(C)/N=C/c1ccc(OS(=O)(=O)c2ccccc2)cc1 | 8.55
2 | CC(C)OCC(O)CN1CCN(C(c2ccccc2)c2ccccc2)CC1.Cl (centres unmarked) | -58.1
3 | CCN1CCN(Cc2cc(OC)c(OC)cc2[N+](=O)[O-])CC1 | 8.59
4 | Cc1ccc(NC(=O)C(C)OC(=O)/C=C/c2ccccc2)cc1 (centres unmarked) | 23
5 | COC(=O)C1=C(C(=O)OC)SC2(S1)C(C(=O)OC)=C(C(=O)OC)SC1=C2c2cc(C)cc(C)c2NC1(C)C | 26.1
6 | COc1ccc(C(=O)C2CCCN(Cc3ccsc3)C2)cc1OC (centres unmarked) | -73.8
7 | Cc1ccc(NC(=O)CNCc2ccccn2)cc1S(=O)(=O)N(C)C | 20.9
8 | CC(C)CNC(=S)NC(=O)c1csc([N+](=O)[O-])c1 | 9.85
9 | C/C(N)=C(/C#N)C(=O)COC(=O)CCS(=O)(=O)c1ccccc1 | 12.1
10 | S=C(Nc1ccc(Cl)cc1)N(CCCN1CCOCC1)Cc1cccs1 | -32.4
11 | Cc1ccc(NC(=O)CN2CCCC2)cc1.Cl | 19.1
12 | COc1ccc(CCC(=O)c2ccc(OC)cc2)cc1 | -1.41
13 | O=C(NC1CC(=O)c2sccc21)c1ccc(Cl)cc1Cl (centres unmarked) | -35.6
14 | COc1ccc(N2CCN(C(=O)Cn3c(=O)c4cccn4c4cccnc43)CC2)cc1 | -15.3
15 | Cc1ccc(OCC(O)CN2CCN(c3ccccn3)CC2)c(C)c1.Cl (centres unmarked) | -60.5
16 | CCC(=O)NNc1ncnc2ccccc12 | 9.38
17 | CCOC(=O)c1c(NC(=O)c2cccs2)sc(C(=O)N2CCOCC2)c1C | -55.5
18 | Cc1ccc(C(=O)CCC(=O)OCC(=O)Nc2ccc3[nH]c(=O)[nH]c3c2)cc1 | 14
19 | Cc1ccc(-n2ncc3c2CCCC3NC(=O)c2ccoc2)cc1C (centres unmarked) | -79.2
20 | Cc1nc(Cl)c2c(n1)NC1=C(O2)C(=O)CCC1 | 14.7
21 | Cc1ccc2[nH]c(=O)c(CN(CCCN3CCOCC3)C(=O)NC3CCCCC3)cc2c1 | -25.7
22 | Cl.O=C(CCN1CCc2ccccc2C1)c1ccc2c(c1)OCCO2 | -32.2
23 | CC(=O)Nc1c(O)nc(SCC(=O)Nc2cccc(C)c2)[nH]c1=O | 14.8

Row | Structure (SMILES) | hERG current change (%, negative = inhibition) at 10uM [%]
24 | CCOC(=O)N1CCN(c2nc(-c3cccs3)nc3ccccc23)CC1 | -1.74
25 | Cc1cc(-c2ccccc2)c(C#N)c(SCC(N)=O)n1 | -3.47
26 | CCC(=O)n1nc(-c2ccccc2)nc1NCc1ccccc1 | 10.9
27 | CN1CCN(c2ccc(NC(=O)Oc3ccccc3)cc2)CC1 | 17.4
28 | COc1ccc(CNCc2cc3c(cc2[N+](=O)[O-])OCO3)cc1.O=C(O)C(=O)O | -40.8
29 | CCn1c(SC)nnc1-c1ccc(S(=O)(=O)N2CCCCC2)cc1 | -12.1
30 | CC1(OC(=O)C2CCCC2)C(=O)C=C2C=C(c3ccsc3)N(C3CCCCC3)C=C2C1=O (centres unmarked) | -15.8
31 | C=CC(=O)N=c1sc2ccccc2n1-c1ccccc1 | -6.08
32 | CCN(CC)CCSc1nc(O)c(-c2ccccc2)c(=O)n1-c1ccccc1.Cl | 12.1
33 | COc1cccc(COc2ccc(N(C)S(=O)(=O)c3ccccc3)cc2)c1 | 3.08
34 | O=C1c2ccccc2C(=O)C1c1ccc(Cl)cc1 | 8.89
35 | O=C(Nc1ccc(Cl)cc1C(=O)NCC1CCCO1)c1ccc(Cl)cc1Cl (centres unmarked) | -10.2
36 | COc1ccc(CNc2nc(SCc3cc(=O)n4cc(Cl)ccc4n3)nc3ccccc23)cc1 | -44
37 | Cc1ccc(C2=Nc3ccccc3N=C(c3ccc([N+](=O)[O-])cc3)C2)c(O)c1 | -3.53
38 | CC1CCC(C(C)C)C(OC(=O)CSc2nnc(N)s2)C1 (centres unmarked) | 3.01
39 | CCOc1cc(C=O)cc(Br)c1OCC(N)=O | 2.71
40 | CCCn1c(SCC(=O)NCc2ccccc2)n[nH]c1=O | 7.49
41 | CCc1ccc(NC(=O)C2CCCN2S(=O)(=O)c2ccc3c(c2)C(C)(C)C(=O)N3C)cc1 (centres unmarked) | -51
42 | CCN1CCN(c2ncc(C(=O)Nc3c(F)cc(F)cc3Br)c3ccccc23)CC1 | -60
43 | Cc1ccc(S(=O)(=O)Nc2cccc(C(=O)NCC(c3ccccc3)N(C)C)c2)cc1F (centres unmarked) | -45.8
44 | CCC(=O)N1CCc2cc(Br)cc(S(=O)(=O)NCCN3CCCCC3CC)c21 (centres unmarked) | -20.4
45 | O=c1cc2c(nn1Cc1ccc(F)cc1)-c1ccccc1CC2 | -61.3
46 | COc1ccc(OC)c(CN2CCN(C(=O)c3ccco3)CC2)c1.O=C(O)C(=O)O | 0.201

Row | Structure (SMILES) | hERG current change (%, negative = inhibition) at 10uM [%]
47 | Nc1ncc(Br)cc1S(=O)(=O)NCCC(=O)N1CCN(c2ccccc2)CC1 | -8.45
48 | CCOc1cc(CN2CCN(c3ccc(C(C)=O)cc3)CC2)ccc1OC | -23.5
49 | CCOc1ccccc1CN1CCCC(C(=O)c2cc(F)ccc2F)C1 (centres unmarked) | -50.8
50 | O=C(c1noc2c1CCCC2)N1CCCC(N2CCN(c3ccccc3F)CC2)C1 (centres unmarked) | -28
51 | CC(C)C[C@H](NC(=O)c1[nH]cnc1C(=O)N[C@@H](C)c1ccccc1)C(=O)OC(C)(C)C | 12.5
52 | CCOc1ccc(Cc2nc(C)c(CC(=O)N3CCOCC3)c(=O)[nH]2)cc1 | 8.37
53 | CCCCc1ccc2[nH]cc(CCN)c2c1.Cl | -9.69
54 | COc1cccc(CN(C)C(=O)c2ccc(N3CCCC3)c([N+](=O)[O-])c2)c1 | -45.3
55 | Cn1cnc([N+](=O)[O-])c1NCc1ccccc1 | 10.3
56 | O=C(CN1C(=O)C2CC=CCC2C1=O)Nc1ccc(S(=O)(=O)NC2=NCCCCC2)cc1 (centres unmarked) | 1.02
57 | C#CCOCCOCCOCCNc1nc(N2CCOCC2)nc(N2CCN(C(=O)[C@H]([C@@H](C)CC)n3cc(CCC[NH+]=C(N)N)nn3)CC2)n1.[Cl-] | -0.117
58 | O=C(CN1CCN(S(=O)(=O)c2ccccc2F)CC1)Nc1ccccc1C(=O)c1ccccc1 | -22.8
59 | CCOC(=O)c1cnc(SCC(=O)Nc2nc(C)c(C)s2)nc1N | -61.9
60 | CC1C(c2ccccc2)C(C#N)(C#N)C2(C#N)C(=O)NC1(N)C2C (centres unmarked) | -3.25
61 | CCOC(=O)c1c(NC(=S)Nc2ccc(OC)cc2)sc2c1CCCCC2 | 12.5
62 | COc1ccc(NC(=O)CSc2nc3c(sc4ccccc43)c(=O)n2CCCN2CCCC2)cc1 | -30.8
63 | CC(C)C[C@H](NC(=O)c1cc2cc(Cl)ccc2n1C)C(=O)N1CCC(C(=O)O)CC1 | 13.5
64 | CCCC(=O)C1C(=O)CC(C)(C)C(c2cc(C)no2)C1=O (centres unmarked) | -6.76
65 | Cc1cccc(NC(=O)CSCC(=O)Nc2ccc(S(=O)(=O)N3CCOCC3)cc2)c1 | -5.21
66 | CCCn1c(SCC(=O)Nc2cccc(C(=O)OC)c2)nnc1-c1cccnc1 | -42
67 | COC(=O)CSc1[nH]c(=O)cc(C)c1C#N | 19.9
68 | CCCCNC(=O)CC1N=C2c3ccccc3N=C(SCC(=O)Nc3cccc(C)c3)N2C1=O (centres unmarked) | -52.6
69 | OC1(c2ccc(Cl)cc2)CCN(Cc2nc(-c3cnccn3)no2)CC1 | -1.35

Row | Structure (SMILES) | hERG current change (%, negative = inhibition) at 10uM [%]
70 | COc1ccc(CN(C(=O)c2cnccn2)C(C(=O)Nc2ccc(F)cc2)c2ccccc2)cc1 (centres unmarked) | -68.2
71 | COc1ccc(CC(=O)N2N=C(C)CC2(O)C(F)(F)F)cc1 (centres unmarked) | 2.87
72 | O=C(O)c1ccc(/C=N/N2CCN(c3ccccc3)CC2)cc1 | 7.59
73 | COc1ccc(N2CCN(CC(=O)Nc3ccc(C)cc3)CC2)cc1 | -18.7
74 | COc1ccc(NC(=O)CCN2CCN(C/C=C/c3ccccc3)CC2)cc1 | -77.3
75 | Cc1ccccc1N1CCN(C(=O)CN2C(=O)c3ccccc3C2=O)CC1 | -11.8
76 | COc1ccccc1CNS(=O)(=O)c1c(C)nc2scc(C)n2c1=O | -8.78
77 | CCOC(=O)CSc1nnc(CNC(=O)c2ccc(OC)cc2OC)n1-c1ccc(OC)cc1 | -50.1
78 | Cc1ccc(/C=C/C(=O)OCC(=O)NCCN2C(=O)CSC2=O)cc1 | -17.9
79 | CC(C)C(=O)Nc1cccc(NC(=O)c2cccc(Br)c2)c1 | -52.1
80 | CCN(CCn1cccn1)Cc1ccccc1OCC(O)CN1CCc2ccccc2C1 (centres unmarked) | -51.5
81 | O=C(O)C(=O)O.OC(CNCc1ccc(Cl)cc1)COc1ccccc1 (centres unmarked) | -41.9
82 | C=CCOc1ccc(CN(C)CC(O)COc2cccc3ccccc23)cc1 (centres unmarked) | -23.2
83 | COc1ccc(CNC(=O)C(=O)NCc2cccnc2)cc1 | -6.16
84 | CN(C)S(=O)(=O)c1cccc(C(=O)NCc2ccco2)c1 | 10.7
85 | COc1ccc(NC(=O)N2CCCC2C(=O)NCC2CCCCC2)cc1 (centres unmarked) | 0.904
86 | COc1cc(CCC(=O)N2CCN(c3ccc(N4CCOCC4)nn3)CC2)cc(OC)c1OC | -9.65
87 | CCn1c(SCc2nc(-c3ccc(OC)c(OC)c3)no2)nnc1-c1cccs1 | -40.1
88 | Cn1c(=O)cc(OCC(=O)N2CCN(Cc3ccc4c(c3)OCO4)CC2)c2ccccc21 | -33.4
89 | O=C(Nc1ccccc1)N1CCC(n2c(=O)[nH]c3ccccc32)CC1 | -8.18

— paper PMC4336329 (PLoS ONE, 2015)
